Test results published in PubChem BioAssay AID1159580 (chemical genetic matrix, 2015).
“And” between values parts separate entries of the source, which are not always exact repeats. Identical values can stand only once. Out of some 5,500 compounds screened, about 2,000 (36%) were called active. Not shown: some 18% with an inconclusive outcome. Rule as the data show it: active = normalized growth mostly below about 0.91 (no sharp cut-off); inconclusive = no clear call, values can overlap the other calls; inactive = mostly above about 0.92. This is one part of the list.

Experiment: chemical genetic growth profiling, strain panel (AID 1159580);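 also: tested at 20 µM; growth read once vehicle control cultures reached saturation at 30 °C; 1 = growth at the plate median or of vehicle wells; lower values mean less growth of the strain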
Settings: S. cerevisiae deletion strains, growth OD

Measured: normalized growth

Cc1onc(-c2c(Cl)cccc2Cl)c1C(=O)N[C@@H]1C(=O)N2[C@@H]1SC(C)(C)[C@@H]2C(=O)O
inactive: locus YAL013W, strain DEP1, active compounds read low 1.02 | locus YAL021C, strain ccr4, active compounds read low 0.969 | locus YAL026C, strain drs2, active compounds read low 1.02 | locus YAL030W, strain snc1, active compounds read low 0.994 | locus YBL061C, strain skt5, active compounds read low 0.991 | locus YBR009C, strain hhf1, active compounds read low 1 | locus YBR021W, strain FUR4, active compounds read low 1.03 | locus YBR023C, strain chs3, active compounds read low 0.986 | locus YBR171W, strain sec66, active compounds read low 0.993 | locus YBR229C, strain ROT2, active compounds read low 1.01 | locus YBR231C, strain swc5, active compounds read low 0.963 | locus YBR279W, strain paf1, active compounds read low 0.993 | locus YCL011C, strain gbp2, active compounds read low 1.01 | locus YCL016C, strain dcc1, active compounds read low 1.03 | locus YCL029C, strain bik1, active compounds read low 0.996 | locus YCL069W, strain vba3, active compounds read low 0.995 | locus YCR088W, strain abp1, active compounds read low 0.975 | locus YDL005C, strain med2, active compounds read low 0.995 | locus YDL035C, strain GPR1, active compounds read low 1.04 | locus YDL040C, strain nat1, active compounds read low 0.988 | locus YDL074C, strain BRE1, active compounds read low 1.01 | locus YDL101C, strain DUN1, active compounds read low 1.01 | locus YDL134C, strain PPH21, active compounds read low 1.05 | locus YDL185W, strain tfp1, active compounds read low 0.991 | locus YDL192W, strain arf1, active compounds read low 0.993 | locus YDR001C, strain nth1, active compounds read low 0.97 | locus YDR069C, strain doa4, active compounds read low 0.991 | locus YDR101C, strain arx1, active compounds read low 0.994 | locus YDR137W, strain rgp1, active compounds read low 0.991 | locus YDR150W, strain NUM1, active compounds read low 1.02 | locus YDR159W, strain sac3, active compounds read low 0.975 | locus YDR162C, strain NBP2, active compounds read low 1.02 | locus YDR195W, strain ref2 0.889 | locus YDR297W, strain sur2, active compounds read low 0.973 | locus YDR318W, strain mcm21, active compounds read low 0.995 | locus YDR334W, strain swr1, active compounds read low 0.948 | locus YDR335W, strain msn5, active compounds read low 0.967 | locus YDR388W, active compounds read low 1 | locus YDR392W, strain spt3, active compounds read low 1.12 | locus YDR502C, strain sam2, active compounds read low 0.996 | locus YEL003W, strain gim4, active compounds read low 0.973 | locus YEL037C, strain rad23, active compounds read low 0.995 | locus YEL061C, strain CIN8 (second series), active compounds read low 0.971 | locus YEL061C, strain CIN8, active compounds read low 1.01 | locus YER015W, strain faa2, active compounds read low 0.991 | locus YER016W, strain bim1, active compounds read low 0.997 | locus YER110C, active compounds read low 0.992 | locus YER111C, strain swi4, active compounds read low 0.998 | locus YER155C, strain BEM2 (second series), active compounds read low 0.973 | locus YER155C, strain BEM2, active compounds read low 1.01 | locus YER167W, strain BCK2, active compounds read low 1.02 | locus YFR010W, strain ubp6, active compounds read low 0.97 | locus YGL078C, strain dbp3, active compounds read low 1 | locus YGL086W, strain mad1, active compounds read low 1.01 | locus YGL167C, strain pmr1, active compounds read low 0.976 | locus YGL173C, strain kem1, active compounds read low 0.961 | locus YGL227W, strain vid30, active compounds read low 0.981 | locus YGL240W, strain doc1, active compounds read low 0.951 | locus YGL248W, strain PDE1, active compounds read low 1.01 | locus YGL253W, strain hxk2, active compounds read low 1.02 | locus YGR078C, strain PAC10, active compounds read low 1.01 | locus YGR135W, strain pre9, active compounds read low 0.976 | locus YGR229C, strain SMI1, active compounds read low 1.02 | locus YGR252W, strain gcn5, active compounds read low 0.946 | locus YHR013C, strain ard1, active compounds read low 1.02 | locus YHR027C, strain rpn1, active compounds read low 0.997 | locus YHR030C, strain SLT2, active compounds read low 1.01 and 1.06 | locus YHR079C, strain IRE1 (second series), active compounds read low 0.989 | locus YHR079C, strain IRE1, active compounds read low 1.02 | locus YHR094C, strain hxt1, active compounds read low 0.994 | locus YHR129C, strain ARP1, active compounds read low 1.02 | locus YHR142W, strain chs7, active compounds read low 1.02 | locus YHR200W, strain rpn10, active compounds read low 0.991 | locus YIL066C, strain RNR3, active compounds read low 1.02 | locus YIL073C, strain SPO22, active compounds read low 0.988 | locus YIL125W, strain kgd1, active compounds read low 0.998 | locus YIR030C, strain dcg1, active compounds read low 1.01 | locus YJL092W, strain hpr5, active compounds read low 0.99 | locus YJL095W, strain BCK1 (second series), active compounds read low 0.983 | locus YJL095W, strain BCK1, active compounds read low 1 and 1.04 | locus YJL115W, strain asf1, active compounds read low 0.979 | locus YJL129C, strain trk1, active compounds read low 0.972 | locus YJL134W, strain LCB3, active compounds read low 1.01 | locus YJL154C, strain vps35, active compounds read low 0.978 | locus YJL164C, strain tpk1, active compounds read low 1.02 | locus YJL166W, strain qcr8, active compounds read low 0.957 | locus YJL168C, strain set2, active compounds read low 0.988 | locus YJL187C, strain SWE1 (second series), active compounds read low 1.01 | locus YJL187C, strain SWE1, active compounds read low 0.987 | locus YJR043C, strain POL32, active compounds read low 1.04
